According to the supplement of paper PMC8728848:
The full list was thinned out, with the strongest signals kept by preference.

Legend:
Experiment in all cases: glycan array binding signal (z-score within array); higher = stronger binding
Details in all cases: glycan notation: IUPAC condensed, linker removed
[1] = target: GlcNAc(a1-4)Gal(b1-4)GlcNAc
Summary of the method: (§1)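 Columns mapping to the same glycan were averaged after glycan names were converted to IUPAC-condensed notation. The data come from 3228 arrays in the Consortium for Functional Glycomics database, limited to those with an available protein sequence. Binding is reported as a within-array Z-score averaged across arrays of one protein sequence and across linkers.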

[2] = target: GlcNAc(b1-2)[GlcNAc(b1-4)]Man(a1-3)[GlcNAc(b1-2)Man(a1-6)]Man(b1-4)GlcNAc(b1-4)GlcNAc
Summary of the method: as §1

[3] = target: GlcNAc(b1-2)[GlcNAc(b1-6)]Man(a1-6)[GlcNAc(b1-2)Man(a1-3)]Man(b1-4)GlcNAc(b1-4)[Fuc(a1-6)]GlcNAc
Summary of the method: as §1

[4] = target: GlcNAc(b1-3)Gal(b1-3)GalNAc
Summary of the method: as §1

[5] = target: GlcNAc(b1-3)Gal(b1-4)GlcNAc(b1-3)Gal(b1-4)GlcNAc(b1-2)Man(a1-3)[GlcNAc(b1-3)Gal(b1-4)GlcNAc(b1-3)Gal(b1-4)GlcNAc(b1-2)Man(a1-6)]Man(b1-4)GlcNAc(b1-4)[Fuc(a1-6)]GlcNAc
Summary of the method: as §1

[6] = target: GlcNAc(b1-3)Gal(b1-4)GlcNAc(b1-3)GalNAc
Summary of the method: as §1

GlcNAc(b1-3)Man = target: GlcNAc(b1-3)Man
Summary of the method: as §1

[7] = target: GlcNAc(b1-4)GlcNAc(b1-4)GlcNAc
Summary of the method: as §1

[8] = target: GlcNAc(b1-4)GlcNAc(b1-4)GlcNAc(b1-4)GlcNAc(b1-4)GlcNAc
Summary of the method: as §1

[9] = target: GlcNAc(b1-6)Gal(b1-4)GlcNAc
Summary of the method: as §1

Kdn(a2-3)Gal(b1-4)Glc = target: Kdn(a2-3)Gal(b1-4)Glc
Summary of the method: as §1

[10] = target: Man(a1-2)Man(a1-3)[Man(a1-2)Man(a1-6)]Man(a1-6)[Man(a1-2)Man(a1-2)Man(a1-3)]Man(b1-4)GlcNAc(b1-4)GlcNAc
Summary of the method: as §1

[11] = target: Man(a1-2)Man(a1-3)[Man(a1-2)Man(a1-6)]Man(a1-6)[Man(a1-3)[Man(a1-6)]Man(a1-6)]Man(b1-4)GlcNAc(b1-4)GlcNAc
Summary of the method: as §1

[12] = target: Man(a1-2)Man(a1-3)[Man(a1-6)]Man(a1-6)[Man(a1-2)Man(a1-3)]Man(b1-4)GlcNAc(b1-4)GlcNAc
Summary of the method: as §1

[13] = target: Man(a1-2)Man(a1-6)[Man(a1-3)]Man(a1-6)[Man(a1-2)Man(a1-2)Man(a1-3)]Man(b1-4)GlcNAc(b1-4)GlcNAc
Summary of the method: as §1

[14] = target: Man(a1-3)[Man(a1-6)]Man(a1-6)[Man(a1-2)Man(a1-3)]Man(b1-4)GlcNAc(b1-4)GlcNAc
Summary of the method: as §1

[15] = target: Man(a1-3)[Man(a1-6)]Man(a1-6)[Man(a1-3)]Man(b1-4)GlcNAc(b1-4)GlcNAc
Summary of the method: as §1

[16] = target: Man(a1-3)[Man(a1-6)]Man(b1-4)GlcNAc(b1-4)GlcNAc
Summary of the method: as §1

[17] = target: Neu5Ac(a2-3)Gal(b1-3)GlcNAc
Summary of the method: as §1

[18] = target: Neu5Ac(a2-3)Gal(b1-3)GlcNAc(b1-4)Gal(b1-4)Glc
Summary of the method: as §1

[19] = target: Neu5Ac(a2-3)Gal(b1-3)[GlcNAc(b1-6)]GalNAc
Summary of the method: as §1

[20] = target: Neu5Ac(a2-3)Gal(b1-3)[Neu5Ac(a2-3)Gal(b1-4)]GlcNAc
Summary of the method: as §1

[21] = target: Neu5Ac(a2-3)Gal(b1-3)[Neu5Ac(a2-6)]GlcNAc(b1-3)[Fuc(a1-3)[Gal(b1-4)]GlcNAc(b1-6)]Gal(b1-4)Glc
Summary of the method: as §1

[22] = target: Neu5Ac(a2-3)Gal(b1-4)GlcNAc(b1-2)Man(a1-3)[GlcNAc(b1-4)][Neu5Ac(a2-3)Gal(b1-4)GlcNAc(b1-2)Man(a1-6)]Man(b1-4)GlcNAc(b1-4)GlcNAc
Summary of the method: as §1

[23] = target: Neu5Ac(a2-3)Gal(b1-4)GlcNAc(b1-2)Man(a1-3)[Neu5Ac(a2-3)Gal(b1-4)GlcNAc(b1-2)Man(a1-6)]Man(b1-4)GlcNAc(b1-4)[Fuc(a1-6)]GlcNAc
Summary of the method: as §1

[24] = target: Neu5Ac(a2-3)Gal(b1-4)GlcNAc(b1-3)Gal(b1-4)GlcNAc(b1-3)Gal(b1-4)GlcNAc(b1-2)Man(a1-3)[Neu5Ac(a2-3)Gal(b1-4)GlcNAc(b1-3)Gal(b1-4)GlcNAc(b1-3)Gal(b1-4)GlcNAc(b1-2)Man(a1-6)]GalNAc
Summary of the method: as §1

[25] = target: Neu5Ac(a2-3)Gal(b1-4)GlcNAc(b1-3)Gal(b1-4)GlcNAc(b1-3)[Neu5Ac(a2-3)Gal(b1-4)GlcNAc(b1-3)Gal(b1-4)GlcNAc(b1-6)]GalNAc
Summary of the method: as §1

[26] = target: Neu5Ac(a2-3)Gal(b1-4)[Fuc(a1-3)]GlcNAc
Summary of the method: as §1

[27] = target: Neu5Ac(a2-3)Gal(b1-4)[Fuc(a1-3)]GlcNAc(b1-3)Gal(b1-4)GlcNAc
Summary of the method: as §1

[28] = target: Neu5Ac(a2-3)[GalNAc(b1-4)]Gal(b1-4)Glc
Summary of the method: as §1

[29] = target: Neu5Ac(a2-6)Gal(b1-4)GlcNAc(b1-2)Man(a1-3)Man(b1-4)GlcNAc(b1-4)GlcNAc
Summary of the method: as §1

[30] = target: Neu5Ac(a2-6)Gal(b1-4)GlcNAc(b1-2)Man(a1-3)[GlcNAc(b1-4)][Neu5Ac(a2-6)Gal(b1-4)GlcNAc(b1-2)Man(a1-6)]Man(b1-4)GlcNAc(b1-4)GlcNAc
Summary of the method: as §1

[31] = target: Neu5Ac(a2-6)Gal(b1-4)GlcNAc(b1-2)Man(a1-3)[Man(a1-6)]Man(b1-4)GlcNAc(b1-4)GlcNAc
Summary of the method: as §1

[32] = target: Neu5Gc(a2-8)Neu5Gc(a2-3)Gal(b1-4)GlcNAc
Summary of the method: as §1

B1: UDA (Urtica dioica), P11218 (protein)
chain: MMMRFLSAVVIMSSAMAVGLVSAQRCGSQGGGGTCPALWCCSIWGWCGDSEPYCGRTCENKCWSGERSDHRCGAAVGNPPCGQDRCCSVHGWCGGGNDYCSGSKCQYRCSSSVRGPRVALSGNSTANSIGNVVVTEPLFDQMFSHRKDCPSQGFYSYHSFLVAAESFPAFGTIGDVATRKREVAAFLAHISQATSGERSDVENPHAWGLCHINTTTVTENDFCTSSDWPCAAGKKYSPRGPIQLTHNFNYGLAGQAIGEDLIQNPDLVEKDPIISFKTALWFWMSQHDNKPSCHDIVLNANSAANRIPNKGVIGNIISRAFGHDDFAVRSSSIGFYKRYCDMLGVSYGHDLKYWFDNTPSSEFQRIQMRVAA
- glycan array binding signal (z-score) [1]: 0.188
- glycan array binding signal (z-score) [2]: 0.083
- glycan array binding signal (z-score) [3]: -0.162
- glycan array binding signal (z-score) [4]: -0.181
- glycan array binding signal (z-score) [5]: 0.026
- glycan array binding signal (z-score) [6]: -0.182
- glycan array binding signal (z-score) (GlcNAc(b1-3)Man): -0.17
- glycan array binding signal (z-score) [7]: 2.6
- glycan array binding signal (z-score) [8]: 2.39
- glycan array binding signal (z-score) [9]: -0.173
- glycan array binding signal (z-score) (Kdn(a2-3)Gal(b1-4)Glc): -0.168
- glycan array binding signal (z-score) [10]: 4.32
- glycan array binding signal (z-score) [11]: 4.79
- glycan array binding signal (z-score) [12]: 4.54
- glycan array binding signal (z-score) [13]: 8.27
- glycan array binding signal (z-score) [14]: 10.8
- glycan array binding signal (z-score) [15]: 5.89
- glycan array binding signal (z-score) [16]: 6.43
- glycan array binding signal (z-score) [17]: -0.164
- glycan array binding signal (z-score) [18]: -0.174
- glycan array binding signal (z-score) [19]: -0.176
- glycan array binding signal (z-score) [20]: -0.25
- glycan array binding signal (z-score) [21]: -0.177
- glycan array binding signal (z-score) [22]: -0.174
- glycan array binding signal (z-score) [23]: -0.169
- glycan array binding signal (z-score) [24]: -0.024
- glycan array binding signal (z-score) [25]: -0.161
- glycan array binding signal (z-score) [26]: -0.19
- glycan array binding signal (z-score) [27]: -0.171
- glycan array binding signal (z-score) [28]: -0.189
- glycan array binding signal (z-score) [29]: 1.69
- glycan array binding signal (z-score) [30]: -0.179
- glycan array binding signal (z-score) [31]: 4.09
- glycan array binding signal (z-score) [32]: -0.107
